HDAC3 inhib: human HDAC3 inhibition; O15379; recombinant HDAC3, fluorogenic peptide/trypsin coupled, fluorescence; inhibition, % at 8.3 µM; 320,000 tested, 0.15% active; AID 2718; in the data active = inhibition above about 26%, passing the limit was not always enough; inconclusive = no clear call, values can overlap the other calls
NSD2 HMT inh: inhibitors of human histone methyltransferase NSD2 | 310,000 tested, 0.54% active | NSD2 peptide methylation, AlphaScreen, 120 min | inhibition, % at 12.5 µM | AID 743445 | O96028; in the data active = inhibition above about 50%
LANA DNA inh: inhibitors of KSHV LANA C-terminal domain DNA binding; inhibition, % at 9 µM; MBP-C-LANA/FAM-LBS DNA binding, fluorescence polarization; 340,000 tested, 0.078% active; AID 504423;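 active = highest replicate inhibition at or above 60% at 9 µM, even if other replicates fall short; inactive = all replicates below 60% inhibition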;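 also: 0% = neutral control wells and 100% = 4 µM acridine orange control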
Casp6 inh: blocks human caspase-6 cleavage activity | P55212 | purified caspase-6, Z-VEID-R110 cleavage fluorescence | inhibition, % at 12.5 µM | 350,000 tested, 0.53% active | AID 686996;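 active = mean inhibition across replicates at least about 35%, with every replicate also reaching that limit, limit read from the data; inconclusive = only one of the two criteria met; inactive = neither criterion met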;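 also: 0% = median of neutral control wells and 100% = no fluorescence left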
Target sequence (P55212 24-179 limits assumed): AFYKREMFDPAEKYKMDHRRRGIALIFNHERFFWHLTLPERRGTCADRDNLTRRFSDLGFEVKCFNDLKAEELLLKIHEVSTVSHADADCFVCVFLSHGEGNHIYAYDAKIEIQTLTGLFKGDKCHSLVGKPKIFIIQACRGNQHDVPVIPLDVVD
Target sequence (P55212 194-293 limits assumed): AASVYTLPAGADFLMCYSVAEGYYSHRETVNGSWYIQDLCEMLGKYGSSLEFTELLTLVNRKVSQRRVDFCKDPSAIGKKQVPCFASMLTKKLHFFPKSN
Keap1-Nrf2 PPI: disrupts human Keap1 binding to Nrf2 peptide | Keap1 Kelch-Nrf2 peptide fluorescence polarization, 1536-well | inhibition, % at 9.4 µM | AID 504523 | Q14145 | 340,000 tested, 0.15% active; in the data active = inhibition above about 12%; inconclusive = no clear call, values can overlap the other calls; inactive = below about 7.3%;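 also: human Keap1 Kelch domain with fluorescein labeled Nrf2 9mer peptide probe; 0% = neutral control wells and 100% = peptide positive control; higher means more block of Keap1 binding to Nrf2 peptide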
N-glyco inh: blocks N-linked glycosylation in D54 reporter cells; reporter increase, % at 12.5 µM; AID 588692; D54 ERlucT glycosylation luciferase reporter, 24 h; percent of 100 nM tunicamycin response; 360,000 tested, 0.23% active;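 active = mean luciferase reporter signal, scaled so untreated is 0 and the glycosylation-blocking control 100, at or above a set limit in every replicate; inconclusive = mean reaches the limit but not every replicate does; inactive = mean below the limit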;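 also: luciferase carries N-glycosylation sites so blocking glycosylation raises the light; 0% = median of neutral control wells and 100% = median of 100 nM tunicamycin wells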
Starred values were filed as active, the others as inactive. The list is not random: actives were taken first. Their share in the collection is about 1.1%.

Screening COC(=O)[C@H]1[C@H](CO)[C@H]2Cn3c(ccc(-c4ccccc4)c3=O)[C@H]2N1S(C)(=O)=O returned Casp6 inh 0.5.
O=C1CC(c2ccc(O)cc2)Oc2cc(O)cc(O)c21 (stereo unspecified) was read as HDAC3 inhib 10.7, LANA DNA inh -1.4, Casp6 inh 0.9, Keap1-Nrf2 PPI -3.3 and N-glyco inh 2.7.
O=c1[nH]c2ccccc2c2ccccc12 was read as HDAC3 inhib -1.8, NSD2 HMT inh 0.0, LANA DNA inh 0.3, Keap1-Nrf2 PPI 3.3 and N-glyco inh 3.8.
For O=C(NCC(c1ccco1)N1CCc2ccccc21)c1ccc([N+](=O)[O-])cc1 (stereo unspecified) the results were HDAC3 inhib 2.7, NSD2 HMT inh -1.0, LANA DNA inh -1.3, Casp6 inh 71.9*, Keap1-Nrf2 PPI -5.3 and N-glyco inh 0.7.
For C[C@@H]1CN([C@H](C)CO)C(=O)c2cccc(NC(=O)Nc3ccc(F)cc3)c2O[C@@H]1CN(C)CC1CC1 the results were Casp6 inh 1.0.
Screening COCC#Cc1cnc2c(c1)C(=O)N([C@@H](C)CO)C[C@H](C)[C@H](CN(C)S(=O)(=O)c1ccccc1)O2 returned Casp6 inh 1.3.
Screening O=C(CN1C(=O)S/C(=C\C=C\c2ccccc2)C1=O)Nc1ccc(C(=O)O)cc1 returned HDAC3 inhib -2.0, NSD2 HMT inh 19.5, LANA DNA inh 0.8, Casp6 inh 44.0*, Keap1-Nrf2 PPI -5.2 and N-glyco inh 0.3.
Screening O=c1cc(-c2ccccc2)[nH]n1-c1nc2ccccc2[nH]1 returned HDAC3 inhib 9.5, NSD2 HMT inh -3.8, LANA DNA inh 2.1, Keap1-Nrf2 PPI -3.2 and N-glyco inh 40.8*.
Screening O=C(O)CN1C(=O)/C(=C\c2cc(Br)ccc2OCc2ccccc2F)SC1=S returned HDAC3 inhib 5.6, NSD2 HMT inh 8.0, LANA DNA inh 15.6, Casp6 inh 37.7*, Keap1-Nrf2 PPI 3.3 and N-glyco inh 1.3.
COCCNC(=O)C[C@H]1C[C@@H]2c3cc(NS(C)(=O)=O)ccc3O[C@@H]2[C@@H](CO)O1 was read as Casp6 inh -3.8.
Screening CCCC(=O)Nc1ccc2c(c1)C(=O)N(C)C[C@H](OC)[C@H](C)CN(C(=O)CC1CC1)[C@H](C)CO2 returned Casp6 inh 0.6.
Screening CCCCNC(=O)C1C(c2ccc(C(F)(F)F)cc2)=Nc2ccccc2N1C(=O)c1ccc2nc(C)[nH]c2c1 (stereo unspecified) returned Casp6 inh 39.9*.
`C[C@H]1CN([C@@H](C)CO)C(=O)c2cc(C#CCN(C)C)cnc2O[C@@H]1CN(C)C(=O)c1ccc2c(c1)OCO2` gave Casp6 inh -1.6.
Nc1ccc(N2CCOCC2)c2nonc12 was read as HDAC3 inhib 3.1, LANA DNA inh 0.8, Casp6 inh 82.9*, Keap1-Nrf2 PPI -20.1 and N-glyco inh -0.3.
Screening COc1cc(/C=N/NC(=O)c2cccc([N+](=O)[O-])c2)ccc1OCc1ccccc1 returned HDAC3 inhib -0.3, NSD2 HMT inh -0.8, LANA DNA inh -0.9, Casp6 inh 22.9, Keap1-Nrf2 PPI 1.1 and N-glyco inh -2.9.
Screening Clc1ccc2oc(-c3ccccc3)cc(=NCCCN3CCOCC3)c2c1 returned NSD2 HMT inh 3.3, LANA DNA inh -2.6, Casp6 inh -30.9, Keap1-Nrf2 PPI 0.6 and N-glyco inh 3.6.
`O=C(Nc1ccccc1N1CCOCC1)c1ccc2nc[nH]c2c1` gave NSD2 HMT inh -5.6, LANA DNA inh 0.6, Casp6 inh -2.6, Keap1-Nrf2 PPI 1.9 and N-glyco inh 26.6*.
CN(C)CC(=O)N1CCCCN2[C@@H](CO)[C@@H](c3ccc(-c4cccnc4)cc3)[C@@H]2C1 was read as Casp6 inh 1.9.
Screening CC1=N/C(=C/c2ccco2)C(=O)O1 returned NSD2 HMT inh 119.0*, LANA DNA inh 13.8, Casp6 inh 34.7, Keap1-Nrf2 PPI -1.1 and N-glyco inh 1.8.
Screening O=C(COc1ccccc1CNCc1ccccc1)Nc1ccccc1 returned HDAC3 inhib -1.8, NSD2 HMT inh 2.5, LANA DNA inh 0.9, Keap1-Nrf2 PPI 2.3 and N-glyco inh 46.9*.
For C/C=C/c1ccc([C@H]2[C@@H](CO)N3CCCCN(C(=O)Nc4ccccc4F)C[C@H]23)cc1 the results were Casp6 inh -3.6.
For CCOC(=O)C1CCCN(Cc2c(C(=O)N3CCOCC3)nc3ccccn23)C1 (stereo unspecified) the results were HDAC3 inhib -5.6, NSD2 HMT inh -3.3, LANA DNA inh 7.5, Casp6 inh -2.7, Keap1-Nrf2 PPI 5.3 and N-glyco inh 0.7.
For N=c1c(S(=O)(=O)c2ccc(Cl)cc2)cc2c(=O)n3ccccc3nc2n1CCc1ccccc1 the results were HDAC3 inhib -13.5, NSD2 HMT inh 0.9, LANA DNA inh 18.2, Casp6 inh -1.1, Keap1-Nrf2 PPI 3.7 and N-glyco inh 50.2*.
For CO[C@@H](CN(C)S(=O)(=O)c1cn(C)cn1)[C@H](C)CN(C(=O)Nc1ccc(C(F)(F)F)cc1)[C@@H](C)CO the results were Casp6 inh -0.4.
COc1ccc(C2C(C(N)=O)=C(C)Nc3nc(-c4ccccc4)nn32)cc1OC (stereo unspecified) was read as HDAC3 inhib 22.3, LANA DNA inh 0.5, Casp6 inh -0.1, Keap1-Nrf2 PPI 0.5 and N-glyco inh 13.4.
`Cc1ccc(NC(=O)COC(=O)c2ccc([N+](=O)[O-])s2)c(C)c1` gave HDAC3 inhib 6.5, NSD2 HMT inh 0.3, LANA DNA inh 2.3, Casp6 inh 0.8, Keap1-Nrf2 PPI -2.2 and N-glyco inh 0.8.
COc1cccc(NC(=O)COC(=O)c2c(NC(C)=O)sc(C)c2C)c1 was read as HDAC3 inhib 0.4, NSD2 HMT inh -1.2, LANA DNA inh -0.2, Casp6 inh -5.2, Keap1-Nrf2 PPI 2.8 and N-glyco inh -1.0.
`O=c1c(O)c(-c2ccc(O)c(O)c2)oc2cc(O)ccc12` gave LANA DNA inh 33.1, Casp6 inh 65.5*, Keap1-Nrf2 PPI 1.9 and N-glyco inh -9.4.
For NNC(=O)c1ccc2nc(-c3ccc(Br)cc3)cn2c1 the results were HDAC3 inhib -2.0, NSD2 HMT inh -0.6, LANA DNA inh 1.6, Casp6 inh 0.0, Keap1-Nrf2 PPI 3.3 and N-glyco inh 116.1*.
For COc1ccc(CN(CCN(C)C)c2ccccn2)cc1 the results were HDAC3 inhib -2.2, LANA DNA inh 1.0, Casp6 inh -1.1, Keap1-Nrf2 PPI -2.9 and N-glyco inh 0.8.
CCOc1ccc2c(c1)C(C)=CC(C)(C)N2C(=O)Nc1ccccc1F was read as HDAC3 inhib 5.6, NSD2 HMT inh 65.4*, LANA DNA inh 1.4, Casp6 inh 11.3, Keap1-Nrf2 PPI -3.3 and N-glyco inh 3.6.
For CC(C)Cc1ccc(CN2C(C)C(=O)N(Cc3cn(Cc4ccco4)nn3)CCS2(=O)=O)cc1 (stereo unspecified) the results were Casp6 inh 45.6* and N-glyco inh 5.9.
For Cc1[nH]ncc1Nc1c(C(C)C)cccc1C(C)C the results were Casp6 inh 55.3* and N-glyco inh -0.5.

Screening results (PubChem BioAssay)
